Results published in PubChem BioAssay (EPA / NIEHS).
The source made the active and inactive calls. How the source made its calls: active means hit-call score of the fitted dose curve at least 0.9, where 1 is the maximum; inactive means score below 0.9.

read-out: MYC, MYC (gene 4609); test: LTEA_HepaRG_MYC: Life Technologies and Expression Analysis (LTEA) Assay for MYC using HepaRG (AID 2283518); conditions: mRNA level, 48 h; actives raise or lower the signal
Protocol: LTEA_HepaRG is a cell based, multiplexed-readout assay that uses HepaRG, a human liver cell line, with measurements taken at 48 hours after chemical dosing on a 96-well plate.LTEA_HepaRG_MYC is one of 102 assay component(s) measured in the LTEA HepaRG cell culture assay. It is a marker of Cell proliferation, survival, death.Data from the assay component LTEA_HepaRG_MYC was analyzed into 1 endpoint. This assay endpoint, LTEA_HepaRG_MYC, was analyzed with bidirectional fitting relative to DMSO as the negative control and baseline of activity. Using a type of inducible reporter, measures of mRNA induction for gain or loss-of-signal activity can be used to understand regulation of transcription factor activity. To generalize the intended target to other relatable targets, this assay endpoint is annotated to the dna binding intended target family, where the subfamily is basic helix-loop-helix leucine zipper.
A total of 1060 chemcials from the ToxCast library were tested in eight-point concentration-response experiments. Cell culture and cytotoxicity assays were conducted at Thermo Fisher Scientific's Custom Services facility (Madison, WI). A single lot of human HepaRG cells (Thermo Fisher Scientific, Frederick, MD) was used for the cell culture experiments. 96-well format collagen type I coated plates of human HepaRG cells were prepared using established methods. Briefly, cryopreserved HepaRG cells were thawed, plated at a density of approximately 100,000 cells/well in HepaRG Thaw, Plate, and General Purpose media (HPRG770, Thermo Fisher Scientific), and incubated for 48 hours. 0.5% DMSO was selected as vehicle control to balance the requisite need of DMSO in HepaRG cultures to maintain differentiation (for example, baseline metabolism, proportions of hepatocytes vs. cholangiocytes), while enabling further hepatic receptor pathway activation (for example, PXR and CAR) in response to chemical exposure. 48 hours after plating, the culture medium was replaced with HepaRG Serum-Free Incudtion Media. Cells were exposed to each test chemical in duplicate and maintained in CO2 incubators for another 48 hours. Chemical plates were thawed to room temperature and 200x concentrations of treatment groups were prepared. 8-point conentration-reponse curves were made with the highest exposure at 100 uM, followed by half-log dilutions, all in 0.5% DMSO. Each test plate contained variouse controls, induction positive controls (1mM phenobarbital), cytotoxicity positive controls ([…] aflatoxin B1), vehicle controls (0.5% DMSO), and total lysis controls (0.5% DMSO). Cell morphology images were taken using an Essen IncuCyte FLR automated microscope, with six 96-well plates imaged in about 24 minutes. Images were captured and exported and JPEG files. Spent culture media was transfered to black-well plates for the LDH assay, and remaining media was sorted at -80 C for later use. Cells were treated with RLT buffer and frozen until shipped for gene expression analysis. Total RNA was isolated from the cell suspension in 75 uL of Buffer RLT (Qiagen, Germantown, MD 20874) by Quintiles/Expression Analysis (Durham, NC) using a custom isolation procedure. Total RNA from each plate well was transferred to a preamplification plate. Fluidigm's 96.96 Dynamic ArrayTM (Fluidigm, Amsterdam, the Netherlands) technology was used for gene expression analyses by quantitative reverse transcription polymerase chain reaction (qRT-PCR, performed by Quintiles/Expression Analysis, Durham, NC)89. Standard TaqManTM Assays (Applied Biosystems/ThermoFisher Scientific, Foster City, CA) were used to assess the expression of 93 genes selected based on their selectivity and sensitivity to important hepatic receptors known to be modulated by environmental chemicals; importance in human hepatocyte functionality; and hepatotoxicity. […]

outcome, inactive:
CCCCCCCCCCCCOS(=O)(=O)O
CCCCC=O
CN(Cc1cnc2nc(N)nc(N)c2n1)c1ccc(C(=O)N[C@@H](CCC(=O)O)C(=O)O)cc1
O=C1NS(=O)(=O)c2ccccc21
CCCCC(CC)C(=O)O (stereo unspecified)
OCC(CO)(CBr)CBr
CC(=O)Nc1ccc(O)cc1
CCC(C)c1ccccc1O (stereo unspecified)
O=C(c1ccccc1)c1ccccc1
CN(C)CCOC(c1ccccc1)c1ccccc1
CCCCCCCCCCCCCCC

AC50, active:
O=C(CCCN1CCC(O)(c2ccc(Cl)cc2)CC1)c1ccc(F)cc1 73.6 µM
N=C(N)c1ccc(OCCCCCOc2ccc(C(=N)N)cc2)cc1 3.56 µM
CS(=O)(=O)c1ccc([C@@H](CC2CCCC2)C(=O)Nc2cnccn2)cc1Cl 62.7 µM
Cc1[nH]nc2c1N=C(c1ccccc1Cl)c1cc([N+](=O)[O-])ccc1N2 82 µM
CCCCc1oc2ccccc2c1C(=O)c1cc(I)c(OCCN(CC)CC)c(I)c1 68.7 µM
